Bioassay records as filed in PubChem BioAssay.
CRE Fsk mod – Cell signaling CRE-BLA (Fsk stim). CHO CRE-bla reporter (cAMP response element driving beta-lactamase), forskolin EC10, beta-lactamase ratio. Potency, µM (top dose mostly 38.2 µM), inactives show top-dose activity change, negative = inhibition, most hits filed as activators. 71,000 tested, 2.5% active. AID 662, 2007; active means well fitted activation curve with a large enough effect in the signal ratio, with a control signal flat, not every such curve was filed as active; inconclusive means small, poorly fitted or top-dose-only effect, or effect the other way, or a change in a side signal; the % refers to the signal ratio; further: % of control where 0% means no effect
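AC50 values, positive or negative, reflect shifts in EC10 NKH 477-induced CRE-bla reporter activity in CHO cells. Incubation lasted 3 h at 37 °C before CCF4 substrate (2 h, room temperature) and ratiometric 460/530 nm reading.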
USP2a inhib – qHTS Assay for Inhibitors of Ubiquitin-specific Protease USP2a. Ubiquitin carboxyl-terminal hydrolase 2 (Homo sapiens), O75604. USP2a enzymatic assay, qHTS inhibition. Potency, µM (series often up to 38.3 µM), for inactives: at the highest dose activity change, negative = inhibition, usual class: inhibitors. 60,000 tested, 0.1% active; further: nearly all actives have a fitted effect of over 60% in size
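20 nM USP2 core + cpd, 30 min RT; add 20 nM Ub-PLA2/20 uM NBD C6-HPC; read Ex460/Em535 at 0 h and 2.5 h. Normalized to NEM; qHTS curve fit/classification.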
Caspase-1 inhib – qHTS Assay for Allosteric/Competitive Inhibitors of Caspase-1; Caspase-1 enzyme, Ac-WEHD-AFC fluorogenic rate; Potency, µM (titrated, usually from 57.5 µM), for the others: at the highest dose activity change, negative = inhibition, most hits filed as inhibitors; 75,000 tested, 0.03% active;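 further: plate controls were vehicle for no effect and no substrate for full effect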
Target sequence (P29466 120-297 limits assumed): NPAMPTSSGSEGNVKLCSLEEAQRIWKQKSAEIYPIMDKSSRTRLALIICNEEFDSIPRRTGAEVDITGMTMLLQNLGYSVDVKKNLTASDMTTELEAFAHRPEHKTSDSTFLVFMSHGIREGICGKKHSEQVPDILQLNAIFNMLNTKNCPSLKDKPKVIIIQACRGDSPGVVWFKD
Target sequence (P29466 317-404 limits assumed): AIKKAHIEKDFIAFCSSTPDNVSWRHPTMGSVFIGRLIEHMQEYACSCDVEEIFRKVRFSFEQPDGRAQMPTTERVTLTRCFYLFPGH
Caspase-7 inhib – qHTS Assay for Allosteric/Competitive Inhibitors of Caspase-7. recombinant caspase-7, Ac-DEVD-AFC fluorescence rate. Potency, µM (highest dose often 57.5 µM), inactives show at the top dose activity change, negative = inhibition, most hits filed as inhibitors. 75,000 tested, 0.02% active; active means well fitted inhibition curve with a large enough effect in the main read-out, with a control signal flat, not every such curve was filed as active; inconclusive means small, poorly fitted or top-dose-only effect, or a change in a side signal; further: % of control where 0% means no effect
TSHR ag – qHTS Assay for Agonists of the Thyroid Stimulating Hormone Receptor; Thyrotropin receptor (Homo sapiens), P16473; HEK293-CNG-TSHR cells (CNG channel as cAMP sensor), membrane potential dye, cAMP; Potency, µM (highest dose often 57.1 µM), for the others: top-dose activation, usual class: activators; 73,000 tested, 0.48% active; AID 926, 2007; active means well fitted activation curve with a large enough effect in the main read-out, with a control signal flat, not every such curve was filed as active; inconclusive means small, poorly fitted or top-dose-only effect, or a change in a side signal; inactive means no such curve, though single readings can be large or run the other way; % of control where 0% means no effect;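 further: the control signal comes from parental cells without the receptor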
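cAMP rise detected as CNG-channel membrane depolarization by fluorescent dye (emission 590 nm), 30 min after compound, following 60 min dye loading containing 100 uM RO 20-1724 at room temperature. Cells: TSHR/CNG HEK 293, with parental CNG HEK 293 as control.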
HEK293 cAMP ctrl – qHTS Assay for Agonists of the Thyroid Stimulating Hormone Receptor: Activators of Intracellular cAMP Concentrations in Parental HEK 293. AID 938, 2007. Potency, µM (doses to about 57.1 µM), for inactives: at the top dose activation, most hits filed as activators. 73,000 tested, 2.5% active. parental HEK293 CNG cAMP sensor, membrane potential fluorescence; further: % of control where 0% means no effect; nearly all actives have a fitted effect of over 55% in size
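Parental HEK 293 cells stably expressing a cAMP-gated CNG channel were loaded with membrane potential dye containing 100 uM RO 20-1724 for 60 min. Compound added for 30 min; depolarization read as fluorescence intensity at 590 nm.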
* = called active by the depositor; u = inconclusive; x = not tested or not shown; [ ] = dose if it differs, or a comment. An excerpt weighted towards active compounds, which were near 5% of everything screened. Unless noted, the call rests on the fitted dose curve; in most records, active means well fitted curve in the direction sought with a large enough effect; inconclusive means small, poorly fitted or top-dose-only effect, or another doubt; inactive means no such curve, though single readings can be large; an effect the other way counts as inactive or inconclusive. Potency means the concentration at half of the fitted maximal effect.

SMILES	CRE Fsk mod	USP2a inhib	Caspase-1 inhib	Caspase-7 inhib	TSHR ag	HEK293 cAMP ctrl
COc1ccc(OC)c(-n2c(SCC(C)=O)nnc2-c2cccc(S(=O)(=O)N(C)C)c2)c1	9%	4%	0%	0%	u	u
CCN(C(=O)c1ccc(C(C)(C)C)cc1)c1nnc(Cn2nnc3ccccc32)s1	-10%	5%	-3%	-5%	u	25µM*
S=C([S-])NCCNC(=S)[S-].[Zn+2]	-21%	x	1%	-10%	4%	28%
c1csc(-c2nc3nc4ccccc4nc3n2Cc2ccc3c(c2)OCO3)c1	10µM*	48%	x	u	-10%	-8%
CC(C)=N[C@H](C(=O)O)C(C)(C)S	2%[7.6 µM]	x	-2%[11.5 µM]	-2%[11.5 µM]	17%[11.4 µM]	7%[11.4 µM]
CCCCCCC#CC1C=CC(OC(=O)OCC)C(COC(=O)OCC)O1 (stereo unspecified)	x	x	0%[11.5 µM]	0%[11.5 µM]	10%[11.4 µM]	14%[11.4 µM]
Cc1ccc(C(=O)N2CCN(c3cccc(Cl)c3)CC2)cc1C	-13%	-9%	-3%	-7%	x	26%
Cc1c(C(=O)O)c(O)cc2c1C(=O)c1c(O)c([C@@H]3O[C@H](CO)[C@@H](O)[C@H](O)[C@@H]3O)c(O)c(O)c1C2=O	u	x	x	x	-2%	3%
O=C(O)c1ccc(S(=O)(=O)Cc2ccccc2)cc1	3%	-1%	-2%	-3%	u	3.2µM*
CCNc1nc(C)nc2c1oc1ccccc12	4%	-6%	-1%	0%	23%	-1%
Cc1csc(SCc2nc3sc4c(c3c(=O)[nH]2)CCC4)n1	0%	-1%	-2%	-3%	10%	14%
COC(=O)c1cccc(CSc2nnc(-c3ccco3)n2-c2ccccc2)c1	u	0%	-1%	-4%	u	20µM*
CNc1ncnc2ccc(-c3ccccc3C#N)cc12	u	37%	0%	-2%	6%	-8%
COCCn1c(C(=O)N(C)C)cc2c1C[C@H]1CN(C(=O)c3ccccc3)[C@@](Cc3ccc(F)cc3)(C(=O)OC)[C@@H]21	-5%	x	1%	-2%	u	16µM*
CC1=C(C)C(=O)NC(Nc2nc(C)c3cc(C)cc(C)c3n2)N1 (stereo unspecified)	0.79µM*	3%	-2%	1%[0.00368 µM]	5%	8%
CC1CCCCN1C(=O)Cn1c(=O)n(C2CCCCC2)c(=O)c2ccccc21 (stereo unspecified)	u	14%	0%	-1%	16µM*	26%
O=C(Nc1ccc2c(c1)OCO2)c1cccc2c1C(=O)N(C1CCCCC1)C2	-9%	7%	-1%	-7%	3.2µM*	19%
C=CC(C)(C)c1[nH]c2ccccc2c1C1=C(O)C(=O)C(c2c[nH]c3c(CC=C(C)C)cccc23)=C(O)C1=O	u	x	-8%	-21%	10%	7%
CCOc1ccccc1N1CCN(S(=O)(=O)c2cccs2)CC1	9%	-2%	-3%	0%	u	10µM*
C[N+]1(CCC[N+]2(C)C[C@H]3[C@H](C2)[C@H]2C=C[C@@H]3CC2)CCOCC1 (stereo partly specified)	-1%[7.6 µM]	x	0%[11.5 µM]	0%[11.5 µM]	-6%[11.4 µM]	-11%[11.4 µM]
Cn1cc(C(=O)c2ccc(Cl)cc2)cc1-c1nc2ccccc2n1C	u	35%	-14%	-13%	u	32µM*
O=C1c2ccccc2C(=O)N1CCCSc1nc2ccccc2o1	u	-1%[7.66 µM]	-2%	-1%	u	4µM*
CN(C)c1ccc(NC(=O)c2cc3c(=O)n4ccccc4nc3n2C)cc1	10µM*	34%	x	-29%	-4%	-20%
CCOC(=O)C1CCCN(Cc2ccc(OC)cc2OC)C1 (stereo unspecified)	0%	-5%	-1%	-1%	u	32µM*
COc1ccc2nc(SCc3nc(N)nc(Nc4ccccc4)n3)[nH]c2c1	2µM*	39%	-3%	-1%	5%	-3%
COc1ccc(-n2c(/C=C(\C)O)nc(=O)c3c(C)cc(C)nc32)cc1	9%	10%	0%	1%	u	25µM*
